# Measurements published in the supplement of paper PMC3656093.
# ± gives the standard deviation of the averaged measurements. In all, about 1,900 compounds were measured (“CD40L-induced NF-kB luciferase activity, plate-corrected, relative to DMSO (0) and IKK inhibitor VII (-100) controls”: median about 0.032, lowest 2% from about -26 on). The list comes from a sample in which the lowest values are over-represented; it also holds similar structures and randomly drawn compounds.
# Tested on: BL2-NFkB-Luc
# Test: CD40L-induced NF-kB luciferase activity, plate-corrected, relative to DMSO (0) and IKK inhibitor VII (-100) controls (% normalized activity); higher = more NF-kB reporter activity (less inhibition)
# Settings: 9.4 µM; stimulus: tCD40L 64 ng/ml; 4.5 h
# Method: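 BL2 B cells with a stable NF-kB response-element luciferase reporter (BL2-NFkB-Luc), 384-well. Cells were pre-incubated with compound at 9.4 uM for 1 h at 37 C, then stimulated with 64 ng/ml trimerized CD40L for 4.5 h; luciferase was read with Steady-Glo. Signal was normalised per plate in Genedata (median DMSO neutral control = 0, median IKK inhibitor VII at 50 uM = -100) with Assay Median plate-pattern correction; duplicate plates.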
row,Compound,CD40L-induced NF-kB luciferase activity
1,C[C@@H]1C[C@H]2[C@@H]3CCC4=CC(=O)C=C[C@]4(C)[C@@]3(F)[C@@H](O)C[C@]2(C)[C@H]1C(=O)CO,-31.39 ± 0.23
2,CCCCC[C@H](O)/C=C/[C@@H]1[C@@H](CCCCCCC(=O)O)[C@@H](O)C[C@H]1O,-29.5 ± 5.2
3,COc1cc(CNCCc2c[nH]c3ccccc23)cc(Cl)c1OCC(N)=O,-2.87 ± 1.6
4,CC(=O)OC1c2c(ccc3ccc(=O)oc23)OC(C)(C)C1OC(=O)CC(C)C (configuration not stated),-3.56 ± 6.5
5,c1ccc(Cn2nnc3cnccc32)cc1,3.11 ± 1.1
6,CCCC(=O)O[C@]1(C(=O)CO)CC[C@H]2[C@@H]3CCC4=CC(=O)CC[C@]4(C)[C@H]3[C@@H](O)C[C@@]21C,-31.6 ± 7.7
7,COc1cccc(OC)c1C(=O)Nc1nc2ccc([N+](=O)[O-])cc2s1,3.34 ± 5.3
8,COc1ccccc1/C=C/C(=O)OCCN1CCOCC1,2.92 ± 4.6
9,O=C(NCCC(c1ccccc1)c1ccco1)c1cccs1 (configuration not stated),24.9 ± 2.2
10,C[C@]12CCC(=O)C=C1[C@H](O)C[C@@H]1[C@@H]2[C@@H](O)C[C@@]2(C)[C@H]1CC[C@]2(O)C(=O)CO,-8.7 ± 4.6
11,CCOc1ccc(C(=O)N2CCCC2C(=O)O)cc1 (configuration not stated),2.22 ± 8
12,CC1(C)O[C@@H]2C[C@H]3[C@@H]4C[C@H](F)C5=CC(=O)CC[C@]5(C)[C@H]4[C@@H](O)C[C@]3(C)[C@]2(C(=O)CO)O1,-21.3 ± 0.59
13,COc1ccc(C(=O)NCc2cccnc2)cc1,-2.51 ± 0.59
14,COc1cccc(CN2CCN(C(=O)c3ccc(-c4ccccc4)cc3)CC2)c1,-7.33 ± 1.1
15,C=C(C)c1nc2cc(OC)c(OC)cc2c(=O)o1,-30.6 ± 9.3
16,COc1ccc(OCc2cccc(C(=O)NN)c2)cc1,-59.1 ± 2.2
17,CCn1c(/C=C/c2ccccc2)nc2ccccc2c1=O,4.25 ± 3.8
18,COc1ccc2[nH]c(=O)c(CN(C(=O)c3ccco3)C(C)C)cc2c1,0.241 ± 0.71
19,CC1(C)O[C@@H]2C[C@H]3[C@@H]4CCC5=CC(=O)C=C[C@]5(C)[C@@]4(F)[C@@H](O)C[C@]3(C)[C@]2(C(=O)CO)O1,-31.3 ± 5.1
20,C[C@H]1C[C@H]2[C@@H]3CCC4=CC(=O)C=C[C@]4(C)[C@@]3(Cl)[C@@H](O)C[C@]2(C)[C@@]1(O)C(=O)CO,-25.6 ± 2.2
21,CCCCCC(=O)O[C@]1(C(C)=O)CC[C@H]2[C@@H]3CCC4=CC(=O)CC[C@]4(C)[C@H]3CC[C@@]21C,-8.91 ± 0.8
22,O=C(NN=Cc1ccc([N+](=O)[O-])o1)c1ccc(O)cc1,-1.71 ± 0.97
23,CN(CCc1cnn(C)c1)Cc1nc(CC2CC2)no1,-0.906 ± 0.31
24,O=C1c2ccccc2N2C(=O)c3ccccc3C2N1Cc1ccco1 (configuration not stated),-3.98 ± 15
25,O=C(O)CCSc1nc2ccccc2s1,-42.3 ± 0.52

row,Compound,CD40L-induced NF-kB luciferase activity
1,CC12CCC(C(=O)N3CCc4ccccc43)(CC1=O)C2(C)C (configuration not stated),-7.25 ± 2.2
2,Cc1ccc2c(c1)c(=O)c1c3n2CCN(C(=O)CCl)C3CC1 (configuration not stated),-2.91 ± 2.5
3,COc1ccc(NC(=S)N2CCN(CCN3C(=O)c4cccc5cccc(c45)C3=O)CC2)cc1,1.19 ± 0.65
4,CCOC(=O)C(=O)N1CCN(c2ccccc2OC)CC1,-1.99 ± 1.9
5,O=C(c1ccc([N+](=O)[O-])cc1)N1CCSC1c1ccccc1Cl (configuration not stated),4.04 ± 5
6,COc1cc(NC(=O)COc2ccccc2)c(OC)cc1NC(C)=O,2.35 ± 11
7,COC(=O)CSc1nc2ccc(N)cc2s1,0.507 ± 4.2
8,CC(=O)OCC(=O)[C@@]1(O)CC[C@H]2[C@@H]3CCC4=CC(=O)CC[C@]4(C)[C@H]3[C@@H](O)C[C@@]21C,-31.1 ± 6.7
9,Cc1oc(C=NNC(=O)CC2(C)OCCO2)cc1Br,-0.742 ± 2.4
10,CC[C@]1(O)C[C@@H]2CN(CCc3c([nH]c4ccccc34)[C@@](C(=O)OC)(c3cc4c(cc3OC)N(C=O)[C@H]3[C@@](O)(C(=O)OC)[C@H](OC(C)=O)[C@]5(CC)C=CCN6CC[C@]43[C@@H]65)C2)C1,-50.4 ± 4.8
11,Cc1cc(O)c(C(C)C)cc1C1(c2cc(C(C)C)c(O)cc2C)OC(=O)c2ccccc21,-36.1 ± 2.9
12,C[C@]12CC[C@H]3[C@@H](CCC4=CC(=O)CC[C@@]43C)[C@@H]1CC[C@@H]2C(=O)CO,-4.85 ± 1.2
13,COc1ccc(-c2coc3cc(OC(=O)N4CCOCC4)ccc3c2=O)cc1,5.32 ± 1.2
14,Cc1oc2ccc(OC(=O)c3cccs3)cc2c1C(=O)OC(C)C,6.48 ± 1
15,C(=C\c1ccc2ccccc2n1)/c1ccccc1,-56 ± 3.4
16,COc1cc2nc(-c3ccccc3)nc(N3CCCC3)c2cc1OC,14.1 ± 1.1
17,CC(=O)OCC(=O)[C@@]12OC3(CCCC3)O[C@@H]1C[C@H]1[C@@H]3CCC4=CC(=O)C=C[C@]4(C)[C@@]3(F)[C@@H](O)C[C@@]12C,-20.2 ± 1.1
18,O=C1OC(Nc2ccc3c(c2)OCO3)c2ccccc21 (configuration not stated),-15.2 ± 0.48
19,N#C/C(=C/c1ccccc1)C(=O)NCc1ccccc1,-1.8 ± 1.4
20,COc1ccccc1C1C(C#N)=C(N)Oc2c1oc(CO)cc2=O (configuration not stated),-1.31 ± 0.27
21,O=S(=O)(CCc1nc2ccccc2[nH]1)c1ccc(Cl)cc1,-12.2 ± 1.3
22,Cn1c(=O)[nH]c2nnc(-c3ccc(Cl)c(Cl)c3)nc2c1=O,25.5 ± 4.7
23,O=C(Nc1ccc(N2CCOCC2)cc1)c1ccc(-c2ccccc2[N+](=O)[O-])o1,17.3 ± 0.45
24,CC(C)[C@H]1CN(C)CCN1Cc1cn(C)nc1-c1cccc(Cl)c1,2.03 ± 0.42
25,C[C@]12CCC(=O)C=C1CC[C@@H]1[C@@H]2[C@@H](O)C[C@@]2(C)[C@H]1CC[C@]2(O)C(=O)COC(=O)CCC(=O)O,-23.2 ± 7.1

row,Compound,CD40L-induced NF-kB luciferase activity
1,COc1cc(C2CC(=O)NC3=C2C(=O)CC(C)(C)C3)ccc1O (configuration not stated),7.59 ± 2.5
2,COC(=O)c1ccc(NC(=O)C23CCC(C)(C(=O)O2)C3(C)C)cc1 (configuration not stated),-0.16 ± 13
3,Cc1ccc(S(=O)(=O)NC(C(=O)Oc2cc3oc(=O)cc(C)c3cc2Cl)C(C)C)cc1 (configuration not stated),-3.08 ± 0.98
4,COc1cc2cc(C(=O)O)[nH]c2c(OC)c1OC,1.43 ± 0.11
5,O=C(O)[C@@H](O)c1ccccc1,-1.47 ± 0.027
6,C[C@@H]1C[C@H]2[C@@H]3C[C@H](F)C4=CC(=O)C=C[C@]4(C)[C@@]3(F)[C@@H](O)C[C@]2(C)[C@@]1(O)C(=O)COC(=O)C(C)(C)C,-29.5 ± 1.7
7,CC(=O)[C@@]1(O)CC[C@H]2[C@@H]3CCC4=CC(=O)CC[C@]4(C)[C@H]3[C@@H](O)C[C@@]21C,-12.9 ± 3.2
8,COc1cccc(NC(=O)C2CC(=O)OC23CCOC(C)(C)C3)c1 (configuration not stated),4.32 ± 4.7
9,O=C(Nc1c(C(=O)O)[nH]c2ccccc12)NC1CCCCC1,-0.728 ± 0.3
10,C[C@]12CCC(=O)C=C1CC[C@@H]1[C@@H]2[C@@H](O)C[C@@]2(C)[C@H]1CC[C@]2(O)C(=O)CO,-24.3 ± 5.5
11,C[C@H]1C[C@@H]2[C@H]([C@@H](O)C[C@@]3(C)[C@H]2CC[C@]3(O)C(=O)CO)[C@@]2(C)C=CC(=O)C=C12,-35.94 ± 0.26
12,CC(=O)OCC(=O)[C@@]12OC(C)(C)O[C@@H]1C[C@H]1[C@@H]3C[C@H](F)C4=CC(=O)C=C[C@]4(C)[C@@]3(F)[C@@H](O)C[C@@]12C,-11.4 ± 5.5
13,Cc1cccc(Nc2ncccc2C(=O)O)c1C,-3.873 ± 0.016
14,O=C(NCCc1c[nH]c2ccccc12)OCCSS(=O)(=O)O,0.55 ± 1.4
15,COC(=O)c1[nH]c2ccc(C)cc2c1NC(=O)CN1CCc2cc(OC)c(OC)cc2C1,-5.22 ± 6.4
16,O=C(c1cc2cc(Br)ccc2o1)N1CCCC1,38.77 ± 0.2
17,COc1ccc2c(CCNC(=O)c3ccc([N+](=O)[O-])cc3)c[nH]c2c1,-3.48 ± 6.8
18,O=C1CCCC(=O)C1=Cc1c[nH]c2ccccc12,-7.53 ± 0.79
19,CCOC(=O)C(=Cc1ccccc1OC)C(=O)OCC,-29 ± 6.1
20,CCCC(=O)O[C@]1(C(=O)COC(C)=O)CC[C@H]2[C@@H]3C[C@H](F)C4=CC(=O)C=C[C@]4(C)[C@@]3(F)[C@@H](O)C[C@@]21C,-17.6 ± 1.6
21,COC(=O)c1ccc(COc2ccc3c(C)c(C)c(=O)oc3c2C)o1,-0.554 ± 5
22,COc1ccc(C(=O)Nc2cccc3cccnc23)cc1OC,19.3 ± 10
23,COc1ccc2c3c([nH]c2c1)C1(NCC3)C(=O)Nc2ccccc21 (configuration not stated),5.33 ± 6.5
24,CC(=O)[C@@]1(O)CC[C@H]2[C@@H]3C[C@H](C)C4=CC(=O)C=C[C@]4(C)[C@@]3(F)[C@@H](O)C[C@@]21C,-27 ± 2.1
25,O=C(Nc1ccc(Oc2c(F)c(F)c(F)c(F)c2F)cc1)OC1CCN2Cc3ccccc3N=C12 (configuration not stated),-15.2 ± 2.6

row,Compound,CD40L-induced NF-kB luciferase activity
1,COc1cc2c(cc1OC)C(c1cc3ccccc3oc1=O)=NC(C)(C)C2,-0.782 ± 0.12
2,Cc1cccc(N2C(=O)C3C(c4ccccc4)OC4(C(=O)c5ccccc5C4=O)C3C2=O)c1 (configuration not stated),-0.286 ± 0.72
3,CC(C)Oc1ccc(C2CC(=O)N(c3ccc(C(=O)O)cc3)C2=O)cc1 (configuration not stated),-3.94 ± 6.9
4,Cc1ccc(C=NNc2nc(C(C)(C)C)cs2)o1,37 ± 13
5,C[C@]12C=CC(=O)C=C1CCC1C3CC[C@](O)(C(=O)CO)[C@@]3(C)CC3OC312 (some centres not stated),-7.42 ± 5.5
6,CC(=O)OCC(=O)[C@@]1(OC(C)=O)[C@@H](C)C[C@H]2[C@@H]3C[C@H](F)C4=CC(=O)C=C[C@]4(C)[C@@]3(F)[C@@H](O)C[C@@]21C,-17.3 ± 0.28
7,Cc1cc(C=NO)c(C)n1-c1ccc(Br)cc1,-0.84 ± 0.39
8,COc1ccccc1N1C(=O)C2CC(C)=C(C)CC2C1=O (configuration not stated),-4.81 ± 2.4
9,C[C@@H]1C[C@H]2[C@@H]3C[C@H](F)C4=CC(=O)C=C[C@]4(C)[C@@]3(F)[C@@H](O)C[C@]2(C)[C@@]1(O)C(=O)CO,-27.2 ± 0.89
10,CC1(C)c2ccccc2N2CC(=O)N(CC(N)=O)C21C (configuration not stated),1.75 ± 1.9
11,CC(C(=O)O)c1ccc(N2Cc3ccccc3C2=O)cc1 (configuration not stated),-43.6 ± 2.8
12,CCCCCCCC(=O)OCC(=O)[C@@]1(O)CC[C@H]2[C@@H]3CCC4=CC(=O)CC[C@]4(C)[C@H]3[C@@H](O)C[C@@]21C,-24.2 ± 1.8
13,C[C@]12C[C@H](O)[C@H]3[C@@H](CCC4=CC(=O)CC[C@@]43C)[C@@H]1CC[C@@H]2C(=O)CO,-19.6 ± 8.2
14,O=C(NC1CCCCC1)c1cc2nc(-c3ccco3)cc(C(F)(F)F)n2n1,1.55 ± 1.8
15,CC(=O)O[C@H]1CSC[C@H]1NC(=O)c1ccccc1,2.65 ± 7.7
16,CCOc1ccc(C(NC(C)=O)c2ccc(OC)c(OC)c2)cc1 (configuration not stated),4.36 ± 0.088
17,COc1ccc(/C=C/C(=O)NC(=S)NN2CCCCC2c2cccnc2)cc1 (configuration not stated),1.59 ± 3.4
18,O=C(NCc1ccc(N2CCCC2=O)cc1)c1cccc(Cl)c1,0.303 ± 1.9
19,Cc1c(OCC(=O)NC(Cc2c[nH]c3ccc(O)cc23)C(=O)O)ccc2c3c(c(=O)oc12)CCC3 (configuration not stated),2.12 ± 6.2
20,CCc1cc2c(=O)c(-c3nc4ccccc4n3C)coc2c(CN2CCN(C)CC2)c1O,-3.98 ± 2.5
21,O=C(NC(=S)N1CCCCC1)c1cccnc1,-3.04 ± 2.8
22,Cc1ccc(C(=O)NC(=S)NCCCN2CCOCC2)cc1,8.31 ± 1.3
